# From PubChem BioAssay
# Values without a mark were called inactive. The source made the active and inactive calls.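 How the source made its calls: active means inhibition at or above 50% relative to wild type and mutant plate controls; inactive means inhibition below 50%.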
# Assay: loss of swimming-algae plug formation – whole organism, Chlamydomonas reinhardtii, WT vs cilia-less mutant, absorbance, 96-well, primary screen (AID 463189);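 further: 0% = wild type cc124 cells in DMSO and 100% = ciliumless bld1 mutant cells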
# Details: Chlamydomonas reinhardtii gravitaxis, OD600 absorbance, 2 days; at 10 µM; active compounds read high
row,SMILES,inhibition
1,O=C(O)C1=CCCN(CCON=C(c2ccccc2)c2ccccc2)C1,-1.19%
2,O=C(O)c1cc2cc(Cc3cccnc3)ccc2o1,-4.17%
3,CC1C(=O)N(C)C(=O)c2nc[nH]c21 (stereo not given),7.36%
4,CN1CCc2c(cc(O)c(O)c2Cl)C(c2cccc(Cl)c2)C1 (stereo not given),-5.57%
5,COc1ccc2c(c1)CCC1C2CC[C@@]2(C)C1CC[C@@H]2NCCCCCCN1C(=O)C=CC1=O (stereo not given in full),1.37%
6,COc1ccc2c(c1)c(CC(=O)O)c(C)n2C(=O)c1ccccc1,2.3%
7,C=C/C(C)=C/[C@@]1(C)SC(=O)C(C)=C1O,5.01%
8,CC(C)C(=O)c1c(C(C)C)nn2ccccc12,52.8% (active)
9,O=c1[nH]c(=O)n([C@H]2C[C@H](O)[C@@H](CO)O2)cc1Br,2.45%
10,FC(F)(F)c1cc(CO[C@H]2CCCN[C@H]2c2ccccc2)cc(C(F)(F)F)c1,14.5%
11,NC(=O)C1=CN(C2OC(COP(=O)(O)OP(=O)(O)OC[C@H]3O[C@@H](n4cnc5c(N)ncnc54)C(OP(=O)(O)O)[C@H]3O)C(O)C2O)C=CC1 (stereo not given in full),-0.493%
12,Cc1cccc(C)c1OCC(N)C(C)C (stereo not given),9.25%
13,COC(=O)[C@@H](N)Cc1ccc(O)c(O)c1,-3.44%
14,Nc1nc(Cl)nc2c1ncn2[C@@H]1O[C@H](CO)[C@H](O)C1O (stereo not given in full),1.82%
15,CNC(=O)[C@H]1O[C@@H](n2cnc3c(N)ncnc32)C(O)[C@H]1O (stereo not given in full),1.69%
